# A selection: hits, their analogues and other compounds. The true share with any hit is near 7.6%.
# ELG1 DNA repair: qHTS screen for small molecules that inhibit ELG1-dependent DNA repair in human embryonic kidney (HEK293T) cells expressing luciferase-tagged ELG1. 330,000 tested, 2.3% active. HEK293T ELG1-luciferase reporter, luminescence, 16 h; DNA damage induced by 5-fluorouridine. Potency, µM (series often up to 46.1 µM), without a hit: at the top dose activity change, negative = inhibition, most hits filed as inhibitors; note: potency is the fitted concentration of half-maximal effect; % is set by controls: 0 for no effect and ±100 for the full control effect; nearly all actives have a fitted effect of over 55% in size
#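 Cells (2,000 per well) received 5-fluorouridine plus test compound or DMSO and were incubated 16 hr at 37 °C, 5% CO2. Luciferase activity was read by luminescence 30 min after ONE-Glo addition; signal suppression marked inhibition of damage-induced ELG1 function.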
# Giardia killer: Small Molecules that selectively kill Giardia lamblia: qHTS; activity change, % at 7.66 µM, hits read low; Giardia lamblia trophozoite viability; 340,000 tested, 0.15% active; in the data active = activity change below about -80%; inconclusive = between about -30% and that limit;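 note: parasites exposed to compound for two days anaerobically before the ATP read; % is set by controls: 0 for no effect and ±100 for the full control effect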
#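 Trophozoite viability was measured as ATP-dependent luminescence, read 15-30 min after reagent addition. Before that, parasites at 100 cells/well were exposed to compounds for 48 h, anaerobically, at 37 deg C.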
# p53 reactivator: qHTS assay for re-activators of p53 using a Luc reporter | Potency, µM (series often up to 92.2 µM), for inactives: top-dose activity change, positive = activation, actives largely listed as activators | 320,000 tested, 0.063% active | H1299 p53-A138V BP100-luciferase reporter, luminescence, 24 h; note: potency is the fitted concentration of half-maximal effect; % of control where 0% means no effect; nearly all actives have a fitted effect of over 45% in size
#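 p53-null H1299 cells stably carrying temperature-sensitive p53-A138V and a BP100-luciferase reporter were pinned with compounds (4-point, 1:5 series) and held 24 hrs at 37 deg C. Luminescence was read 10 min after detection reagent.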
# VP16 counter: VP16 counterscreen qHTS for inhibitors of ROR gamma transcriptional activity; 310,000 tested, 3.5% active; Drosophila S2 Gal4-VP16 UAS-luciferase, luminescence, 20 h; Potency, µM (titrated, usually from 53.6 µM), without a hit: at the top dose activity, negative = inhibition, most hits filed as inhibitors;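 note: Gal4-VP16 expression switched on by copper sulfate through the metallothionein promoter; potency is the fitted concentration of half-maximal effect; % is set by controls: 0 for no effect and ±100 for the full control effect; nearly all actives have a fitted effect of over 50% in size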
# BRCA1 expr up: qHTS Assay to Identify Small Molecule Activators of BRCA1 Expression. MCF7-BRCA1-FFLuc reporter, luminescence, 48 h; response scale: scaled: vehicle 0%, 10 µM genistein 100%. Potency, µM (titrated, usually from 46.1 µM), without a hit: at the highest dose activation, actives largely listed as activators. 380,000 tested, 1.1% active. AID 624202, 2012; note: potency is the fitted concentration of half-maximal effect; nearly all actives have a fitted effect of over 80% in size
#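 Luminescence from a BRCA1-driven firefly luciferase in MCF7 cells was the read-out, taken 15 min after substrate addition following 48 h compound exposure at 37 °C. Data were normalized to a 10 microM genistein control and DMSO vehicle.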
# RORgamma inh: qHTS for inhibitors of ROR gamma transcriptional activity. Drosophila S2 Gal4-RORgamma UAS-luciferase reporter, 20 h. Potency, µM (series often up to 53.6 µM), without a hit: at the top dose activity change, negative = inhibition, actives largely listed as inhibitors. 310,000 tested, 5.4% active; note: potency is the fitted concentration of half-maximal effect; % is set by controls: 0 for no effect and ±100 for the full control effect; nearly all actives have a fitted effect of over 60% in size
# Target sequence (P51450 whole entry, looked up, the tested form may be a part): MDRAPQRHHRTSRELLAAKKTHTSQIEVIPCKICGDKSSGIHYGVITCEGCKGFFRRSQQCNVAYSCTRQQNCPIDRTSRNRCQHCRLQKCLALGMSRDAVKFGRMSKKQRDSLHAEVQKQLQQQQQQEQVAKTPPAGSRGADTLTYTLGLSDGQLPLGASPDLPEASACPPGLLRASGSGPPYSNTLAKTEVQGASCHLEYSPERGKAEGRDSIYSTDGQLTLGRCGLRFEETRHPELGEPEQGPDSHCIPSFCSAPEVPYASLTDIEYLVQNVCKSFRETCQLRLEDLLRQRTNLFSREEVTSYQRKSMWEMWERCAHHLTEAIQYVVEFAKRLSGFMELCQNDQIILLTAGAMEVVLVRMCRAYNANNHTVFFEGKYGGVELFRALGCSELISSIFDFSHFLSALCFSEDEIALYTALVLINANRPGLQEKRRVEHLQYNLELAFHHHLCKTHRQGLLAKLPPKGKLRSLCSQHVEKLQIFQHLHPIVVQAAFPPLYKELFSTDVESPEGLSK
#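 Drosophila Schneider cells stably carrying a metallothionein-driven Gal4 DBD–ROR gamma fusion and a UAS-Photinus luciferase reporter were exposed to compound for 1 hr, then induced with copper sulfate (700 uM final) for 20 hr at ambient temperature before luminescence reading.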
# Starred values were filed as active, the others as inactive; ? = inconclusive; · = no result shown; ! = repeats disagree; [ ] = remark or other dose. Unless noted, calls come from the whole dose curve; as a rule, active = well fitted curve in the direction sought with a large enough effect; inconclusive = small, poorly fitted or top-dose-only effect, or another doubt; inactive = no such curve, though single readings can be large; an effect the other way counts as inactive or inconclusive.
SMILES,ELG1 DNA repair,Giardia killer,p53 reactivator,VP16 counter,BRCA1 expr up,RORgamma inh
Cc1nn(Cc2ccccc2Cl)c(C)c1C(=O)N1CCN(c2ccccc2)CC1,-9%,-8,-2%,5%,1%,20%
O=C(NC(=S)Nc1ccccc1C(F)(F)F)c1ccccc1F,-14%,-7,-8%,?,0%,6.3µM*
N#Cc1ccccc1COC(=O)c1cc(=O)c2ccccc2o1,?,1,24%,-2%,-28%,-6%
COc1ccccc1NC(=O)c1c(N=Cc2ccccc2O)cnn1C,-7%,·,-2%,?,·,?
Cc1nccn1CC(=O)N/N=C/c1ccccc1O,?,?,6%,?,9%,4µM*
CCC(C)Cn1c(C(C)C)nc2ccccc21 (configuration not stated),-11%,3,0%,1%[10 µM],-1%,-1%
CC(Cc1ccccc1)NC(=O)c1cc2ccccc2o1 (configuration not stated),?,-5,?,13%,7.1µM*,-19%
O=C1N/C(=C/c2ccc(N3CCOCC3)o2)C(=O)N1c1cccc(Cl)c1,?,31,-11%,4.5µM*,-34%,3.5µM*
COCCNC(=S)NN=C1CCCCC1,0%,2,-3%,?,-30%,13µM*
CCc1c(C)nc2cc(-c3ccc(OC)c(OC)c3)nn2c1N1CCC(C)CC1,?,20,8%,1%,14%,9%
COC(=O)C1=NN(C(=O)c2ccc(C)cc2)C(O)(c2ccc(Cl)cc2)C1 (configuration not stated),2%,2,-4%,-6%,10%,-35%
C=C1CSc2nc(=O)c3c4c(sc3n21)CCC4,21µM*,-6,1%,-9%,-3%,-1%
Cc1cc(C)n(-c2nc(NCCN(C)C)c3c4c(sc3n2)COC(C)(C)C4)n1,?,1,2%,-19%,-23%,16µM*
CC1=Nn2c(nc3sc4c(c3c2=O)CCCC4)SC1,?,-3,18%,-19%,7.1µM*,?
COc1ccc(OC)c(C(=O)CCCCC(=O)c2cc(OC)ccc2OC)c1,·,·,·,·,3%,·
CN(C)CCNS(=O)(=O)c1ccc(Cl)cc1,-6%,-19,-2%,-16%,-21%,-13%
CCOc1ccc(/C=N/O)cc1,19%,?,23%,8%,0%,38%
CC(C)(C)c1cc(Br)ccc1OCC(=O)Nc1ncn[nH]1,12%,1,-4%,18µM*,0%,3.5µM*
CCN(CC)c1ccc(NC(=O)/C=C\c2ccccc2Cl)cc1,?,-9,12%,-6%[0.365 µM],3.2µM*,35%
COc1ccccc1N1CC(C(=O)OCC(=O)Nc2cc(C)on2)CC1=O (configuration not stated),7%,-9,2%,·,-1%,·
Cc1ccsc1C(=O)NNC(=S)NC1CCCCC1,29%,5,4%,11µM*,40%,-39%
N#Cc1ccc2sn(-c3ccccc3)c(=O)c2c1,·,·,·,·,11µM*,·
CN1CCN(S(=O)(=O)c2ccc(C(=O)Nc3ccccc3)cc2)CC1,?,8,2%,4%,7%,31%
O=C(N/N=C/c1cc([N+](=O)[O-])ccc1O)c1cccc(N2CCCC2=O)c1,12µM*,48,-8%,3.2µM*,-50%,2.2µM*

# Screening results: PubChem BioAssay, National Center for Advancing Translational Sciences (NCATS)
